Screening results from PubChem.
Rows were chosen to be rich in hits. Some 7.2% of all compounds tested hit in one or more screens of this group.
hNpr1 antagonist = Natriuretic polypeptide receptor (hNpr1) antagonism - Primary qHTS; HEK293 hNpr1 GloSensor cGMP, ANP-stimulated luminescence; AID 1347048, 2019; Potency, µM (top dose mostly 46.3 µM), inactives show at the highest dose activity change, negative = inhibition, actives largely listed as inhibitors; Atrial natriuretic peptide receptor 1 (Homo sapiens), P16066; 76,000 compounds, 1.6% hits; calls by dose curve; further: nearly all actives have a fitted effect of over 60% in size
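HEK293 cells stably expressing human Npr1 and cGMP GloSensor pGS-40F, loaded 2 h with 2% GloSensor reagent, given compound 30 min at room temperature. Luminescence read before and 20 min after 0.1 nM hNppA.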
HEK cytotox = Cytotoxic Profiling in HEK 293 Cell Line of Diverse Libraries Using Quantitative High-Throughput Screening | HEK 293 viability, ATP luminescence (CellTiter-Glo), 48-72 h | 94,000 compounds, 6.6% hits | AID 1345083, 2018 | Potency, µM (series often up to 115 µM), for inactives: at the top dose activity change, negative = cytotoxicity, hits mostly inhibitors; further: nearly all actives have a fitted effect of over 60% in size
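HEK 293 cells seeded at 250 cells/well were exposed to compound for 48 or 72 hr at 37 degree Celsius. Viability taken as ATP content by CellTiter-Glo luminescence.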
NIH3T3 tox = Cytotoxic Profiling in NIH 3T3 Cell Line of Diverse Libraries Using Quantitative High-Throughput Screening; NIH 3T3 viability, CellTiter-Glo ATP luminescence, 48-72 h; Potency, µM (doses to about 96.7 µM), inactives show at the top dose activity change, negative = cytotoxicity, usual class: inhibitors; 94,000 compounds, 4.3% hits; AID 1345082, 2018; further: nearly all actives have a fitted effect of over 55% in size
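Cytotoxicity is measured as loss of cellular ATP: NIH 3T3 cells (400/well) are exposed to compound for 48 or 72 hr at 37 °C, then CellTiter-Glo luminescence is imaged after 10 min at room temperature.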
SNCA expr inhib = Primary qHTS assay for inhibitors of alpha-synuclein gene (SNCA) expression; HEK-293 SNCA-luciferase knock-in, luminescence, 24 h; Potency, µM (series often up to 57.2 µM), without a hit: top-dose activity change, negative = inhibition, hits mostly inhibitors; 140,000 compounds, 0.17% hits; AID 1671194, 2021;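 further: plate controls were DMSO cells for no effect and cell-free wells for full effect; nearly all actives have a fitted effect of over 45% in size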
Luciferase inh = Firefly luciferase inhibition profiling of diverse chemical library using quantitative high-throughput screening; Luciferin 4-monooxygenase (Photinus pyralis), P08659; purified P. pyralis luciferase, luminescence, biochemical; Potency, µM (series often up to 115 µM), actives largely listed as inhibitors; 76,000 compounds, 2.5% hits; AID 1347043, 2019; further: nearly all actives have a fitted effect of over 65% in size
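Luminescence read by CCD imaging after purified firefly luciferase (10nM final) was added to substrate buffer holding 10uM D-luciferin and 10uM ATP, pH 7.5, pre-dosed with compound.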
HEK293 viab = GF-AFC viability counterscreen for inhibitors of alpha-synuclein gene (SNCA) expression | HEK-293-SNCA-luc viability, GF-AFC fluorescence, 24 h | Potency, µM (titrated, usually from 57.1 µM), for the others: at the top dose activity change, negative = cytotoxicity, hits mostly cytotoxic | 150,000 compounds, 0.12% hits | AID 1671193, 2021;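 further: 0% = DMSO-treated cells and -100% = medium-only wells without cells; nearly all actives have a fitted effect of over 30% in size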
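HEK-293-SNCA-luc cells (1500/well) plated 24 h, then exposed 24 h to a dilution series; GF-AFC added 30 min at 37C, fluorescence 405/540 nm; normalised to medium-only and DMSO wells, Hill fit.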
Starred values were filed as active, the others as inactive; i = inactive; u = inconclusive; x = not tested or not shown; [ ] = dose if it differs, or a comment. Unless noted, the call rests on the fitted dose curve; in most records, active means well fitted curve in the direction sought with a large enough effect; inconclusive means small, poorly fitted or top-dose-only effect, or another doubt; inactive means no such curve, though single readings can be large; an effect the other way counts as inactive or inconclusive. Unless noted, on the % scale 0 is the no-effect control and ±100 the full control effect; potency means the concentration at half of the fitted maximal effect.

SMILES	hNpr1 antagonist	HEK cytotox	NIH3T3 tox	SNCA expr inhib	Luciferase inh	HEK293 viab
CC(=O)c1cc(C(=O)N2CCCC(CCc3ccccc3C)C2)[nH]n1 (configuration not stated)	-24.9%	u	u	8.2%	u	-2.8%
COc1ccc(-c2cc(N3CCC(NC(=O)c4ccc(Cl)cc4)CC3)n[nH]2)cc1	u	44.7µM*	u	21.4%	i	-4.0%
COCc1ccc2c(c1)c(OC(C)(C)C(=O)N1CC(O)C1)nn2Cc1cccnc1	1.7%[70.6 µM]	2.4%[172 µM]	79.4µM*	4.6%[87.6 µM]	i	4.8%[87.6 µM]
O=C(N[C@H]1[C@H](O)[C@H](O)C[C@@H]1c1ccc(C(F)(F)F)nc1)c1nc2ccccc2s1	-11.4%[70.6 µM]	-26.9%[172 µM]	-21.8%[138 µM]	30.9%[87.6 µM]	44.7µM*	-7.0%[87.6 µM]
CC1=NS(=O)(=O)N(Cc2ccccc2)C=C1C(=O)OCc1noc(-c2cccc(C)c2)n1	u	u	u	-25.7%	i	-3.1%
COc1cccc(NC(=O)CC2CCCN(c3cnn(C)c(=O)c3)C2)c1 (configuration not stated)	-2.9%	8.7%	-8.5%	1.4%	i	-3.7%
COc1ccc(C(=O)NC2CCCN(c3cc(-c4ccc(F)cc4)[nH]n3)C2)cc1F (configuration not stated)	-14.0%	u	u	2.2%	u	-27.6%
Cc1cc(CNC(=O)c2ccc(S(N)(=O)=O)cc2)c2[nH]c(C)c(C)c2c1	-0.3%	-1.1%	-15.4%	16.6%	i	2.6%
COc1ccc(CC(=O)NC2CCN(c3cc(-c4ccc(Cl)cc4)[nH]n3)C2)cc1 (configuration not stated)	-30.5%	28.2µM*	u	-9.4%	i	-4.9%
O=C(NCc1ccco1)[C@@H]1Cc2nc[nH]c2CN1Cc1ccc(C(F)(F)F)cc1	-15.2%[70.6 µM]	u	u	-13.4%[87.6 µM]	i	18.8%[87.6 µM]
Cc1ccc(CNC(=O)c2ccc3c(c2)CN(Cc2cc(F)c(F)c(F)c2)CCO3)cc1	-1.5%	35.5µM*	u	u	i	-7.9%
COc1ccccc1-c1ccnc(N[C@H]2CO[C@H]3[C@@H]2OC[C@@H]3NC(=O)Nc2cccc(C(F)(F)F)c2)n1	1.0%	-2.6%	-26.1%	-1.5%	i	7.1%
O=C(C[C@@H]1CCNC[C@@H]1Cc1cc(-c2ccccc2)on1)NCc1ccccc1	-16.9%[70.6 µM]	u	100µM*	4.5%[87.6 µM]	i	7.1%[87.6 µM]
Cc1ccc(Nc2ccnc(N3CCCC(C(=O)NCC4CCCCCC4)C3)n2)cc1 (configuration not stated)	x	28.2µM*	u	u	x	4.2%[12.5 µM]
Cc1cccc(NC(=O)c2nc(S(C)(=O)=O)ncc2Cl)c1	x	x	x	u	x	20µM*
COc1ccccc1OCCNC(=O)C1CC(=O)N(c2n[nH]c3cccc(F)c23)C1 (configuration not stated)	0.9%	2.0%	-0.9%	3.3%	i	2.4%
COc1ccc(C(=O)N2CCC3(CC2)NC(=O)N(c2ccc(F)cc2)N3)cc1	-4.3%	u	u	7.0%	i	-14.2%
CC(C)C(=O)N1CCC2(CC1)N(C)C(=O)CS2(=O)=O	2.9%	-8.9%	i	5.2%	i	8.2%
CCn1c(C2CCCN(Cc3ccccn3)C2)nn(C)c1=O (configuration not stated)	1.1%	-16.5%	-5.2%	1.0%	i	-0.6%
CC(C)Cn1c(=O)c(C(=O)N2CCN(C(=O)c3ccc(Cl)nc3)CC2)nc2cccnc21	x	i	-12.2%	-5.2%	x	0.1%
COC1CN(c2cccc(F)c2)C12CCN(C(=O)NCCc1ccccc1)CC2 (configuration not stated)	2.6%	50.1µM*	u	2.0%	i	6.7%
COc1ccccc1CC(=O)N1CCCc2ncc(C(=O)Nc3cccc(C(F)(F)F)c3)cc21	-12.7%	50.1µM*	u	3.5%	i	-11.5%
COc1ccc(-c2ccc3c(c2)C(=O)N2CCN(C(=O)c4cccc(F)c4)C[C@@H]2C(=O)N3)cc1	-6.5%	u	-30.6%	28.1%	u	-6.5%
